# From PubChem BioAssay
# IDE exosite inh – exo-site inhibitors of human insulin-degrading enzyme | 17,000 compounds, 6.3% hits | z-score at 20 µM | P14735 | AID 1259349 | purified IDE, FL-6b probe fluorescence polarization; hits give low values;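 active = z-score of -3 or lower, meaning strong loss of probe binding signal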;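 note: His-tagged human IDE residues 42-1019 made in E. coli with 30 nM FL-6b probe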
# Active calls of the source: *. The full list was thinned out, with hits kept by preference.
SMILES,IDE exosite inh
COc1ccc2c3c(n(C)c2c1)[C@H](CO)N(Cc1cc(F)ccc1F)CC31CN(C(=O)C2CC2)C1,-1.8
CCC(=O)N1CC(=O)N2[C@@H](CO)[C@@H](c3ccc(C#Cc4cccc(F)c4)cc3)[C@@H]2C1,-4.1*
Cc1ccc(S(=O)(=O)N(C)C[C@@H]2OCCCC[C@@H](C)Oc3ccc(NC(=O)c4ccncc4)cc3C(=O)N([C@@H](C)CO)C[C@@H]2C)cc1,0.88
CCCNC(=O)N1[C@H](C#N)[C@H](c2ccc(-c3cccnc3)cc2)[C@H]1CO,0.74
O=C(NC1CCCCC1)N1CC(=O)N2[C@@H](CO)[C@@H](c3ccc(C4=CCCC4)cc3)[C@@H]2C1,2.3
O=C(C1CCOCC1)N1CC(=O)N2[C@@H](CO)[C@@H](c3ccc(Br)cc3)[C@@H]2C1,1.4
CCCNC(=O)N1CC(=O)N2[C@H](C1)[C@@H](c1ccc(C#Cc3cccc(F)c3)cc1)[C@@H]2CO,-3
C/C=C/c1ccc([C@H]2[C@@H](CO)N(C(=O)NC(C)C)[C@H]2CNC(C)=O)cc1,3.4
CN1C(=O)c2cc(NC(=O)c3cccc(C(F)(F)F)c3)ccc2OC[C@H]2O[C@H](CC(=O)NCCN3CCCC3)CC[C@@H]21,-0.15
O=C(C1CCC1)N1CC(=O)N2[C@@H](CO)[C@H](c3ccc(-c4ccccc4F)cc3)[C@@H]2C1,-0.8
O=C(c1cccc(F)c1)N1CC(=O)N2[C@@H](CO)[C@@H](c3ccc(C4=CCCC4)cc3)[C@@H]2C1,4.7
COc1ccccc1NC(=O)Nc1ccc2c(c1)C(=O)N(C)[C@H]1CC[C@H](CC(=O)Nc3ccc4c(c3)COC4)O[C@@H]1CO2,-0.18
COc1ccc(-c2ccc([C@H]3[C@@H](CO)N4C(=O)CN(C(=O)NC(C)C)C[C@@H]34)cc2)cc1,1.3
CCC(=O)N1CC(=O)N2[C@H](CO)[C@H](c3ccc(C#Cc4cccc(F)c4)cc3)[C@H]2C1,-4*
CCC(=O)N1CCCCN2[C@H](CO)[C@@H](c3ccc(C#Cc4ccccc4F)cc3)[C@@H]2C1,-5.8*
C/C=C/c1ccc([C@@H]2[C@@H](CO)N3C(=O)CN(C(=O)Cc4cccnc4)C[C@@H]23)cc1,3.2
CS(=O)(=O)N1CC(=O)N2[C@@H](CO)[C@H](c3ccc(C#CCc4ccccc4)cc3)[C@@H]2C1,3.2
CC(C)CC#Cc1ccc([C@@H]2[C@H](CO)N3C(=O)CN(C(=O)Cc4ccccc4)C[C@@H]23)cc1,4
CO[C@H]1CN(C)C(=O)c2cc(NS(C)(=O)=O)ccc2OC[C@@H](C)N(C(=O)C2CCOCC2)C[C@H]1C,0.47
CN(C)C(=O)c1cccc(-c2ccc([C@@H]3[C@H]4CN(S(C)(=O)=O)CCCCN4[C@H]3CO)cc2)c1,4
Cc1cccc(-c2ccc([C@@H]3[C@H](CO)N4CCCCN(C(=O)c5ccncc5)C[C@@H]34)cc2)c1,-12*
COc1ccc(-c2ccc([C@@H]3[C@@H](CO)N4C(=O)CN(Cc5ccc(F)cc5)C[C@@H]34)cc2)cc1,3.6
COc1ccc(C#Cc2ccc([C@@H]3[C@@H](CO)N4C(=O)CN(C(=O)c5cccnc5)C[C@H]34)cc2)cc1,0.11
Cc1ccccc1S(=O)(=O)N1CCCCN2[C@H](C1)[C@H](c1ccc(-c3cccnc3)cc1)[C@@H]2CO,4.1
C[C@H]1CN([C@@H](C)CO)C(=O)c2ccccc2-c2ccccc2CO[C@H]1CN(C)S(=O)(=O)c1ccc([N+](=O)[O-])cc1,1.3
SMILES,IDE exosite inh
CC(C)C#Cc1ccc([C@H]2[C@H]3CN(C(=O)c4ccccn4)CC(=O)N3[C@H]2CO)cc1,2.6
O=C(C1CCOCC1)N1[C@@H](CO)[C@@H](c2ccccc2)C12CN(Cc1cccc(Cl)c1)C2,1.4
COCC(=O)Nc1ccc2c(c1)C(=O)N(C)C[C@H](OC)[C@H](C)CN(CCc1ccccc1)[C@H](C)CO2,0.9
C[C@@H]1CN([C@H](C)CO)C(=O)c2ccccc2-c2ccccc2CO[C@@H]1CN(C)Cc1cccc2c1OCCCO2,-0.15
Cc1cccc(-c2ccc([C@H]3[C@@H](CO)N4CCCCN(Cc5cccnc5)C[C@H]34)cc2)c1,-6.8*
O=C(C1CCC1)N1CC(=O)N2[C@H](CO)[C@@H](c3ccc(Br)cc3)[C@H]2C1,-0.54
O=C(c1ccc(F)cc1)N1CCCCN2[C@@H](CO)[C@H](c3ccc(/C=C/c4ccccc4)cc3)[C@@H]2C1,-3.4*
CN(C)CC(=O)N1CCCCN2[C@H](C1)[C@H](c1ccc(/C=C/c3ccccc3)cc1)[C@@H]2CO,-7.3*
COc1ccc(-c2ccc([C@@H]3[C@@H](CO)N4C(=O)CN(C(=O)C5CCC5)C[C@H]34)cc2)cc1,-0.21
C[C@@H]1CCCCO[C@@H](CN(C)C(=O)CCCN(C)C)[C@H](C)CN([C@@H](C)CO)C(=O)c2cc(NS(=O)(=O)c3ccc(Cl)cc3)ccc2O1,1.5
COc1ccc(S(=O)(=O)Nc2ccc3c(c2)C(=O)N([C@@H](C)CO)C[C@H](C)[C@@H](CN(C)C(=O)Nc2c(C)noc2C)OCCCC[C@H](C)O3)cc1,1
O=C(c1ccccn1)N1CC(=O)N2[C@@H](CO)[C@H](c3ccc(C#CCc4ccccc4)cc3)[C@@H]2C1,-1.1
O=C(C[C@@H]1CC[C@@H](NC(=O)c2ccc(F)cc2)[C@@H](CO)O1)NCCc1ccccc1,1.1
COc1ccccc1C#Cc1ccc([C@H]2[C@H](CO)N3CCCCN(S(C)(=O)=O)C[C@@H]23)cc1,-8.1*
O=C(Cc1ccncc1)N1C[C@@H]2N[C@H](C1)C2c1ccc(-c2ccccc2)cc1 (stereo partly specified),-3.1*
COc1ccc(NC(=O)N2CCCCN3[C@H](C2)[C@@H](c2ccc(-c4ccccc4C)cc2)[C@@H]3CO)cc1,-4.1*
CCS(=O)(=O)Nc1ccc2c(c1)C(=O)N(C)[C@H]1CC[C@@H](CC(=O)NCc3ccc(OC)cc3)O[C@H]1CO2,-0.028
CCC(=O)N1CCCCN2[C@H](CO)[C@H](c3ccc(C#CCOC)cc3)[C@H]2C1,3
Cc1cccc(-c2ccc([C@@H]3[C@@H](CO)N4CCCCN(Cc5cncnc5)C[C@H]34)cc2)c1,-4.6*
CN1C[C@H](O)COC[C@@H]2O[C@H](CC(=O)NC3CCCC3)CC[C@H]21,-0.43
Cn1cnc(S(=O)(=O)N2CCCCN3[C@H](CO)[C@H](c4ccc(-c5ccccc5)cc4)[C@H]3C2)c1,-0.56
CCCC#Cc1ccc([C@H]2[C@H]3CN(C(=O)NC4CCCC4)CCCCN3[C@H]2CO)cc1,-1.2
COCC(=O)N1CCCCN2[C@@H](CO)[C@H](c3ccc(-c4ccc(F)cc4)cc3)[C@@H]2C1,2.1
N#C[C@H]1[C@H](c2ccc(-c3ccc(F)cc3)cc2)[C@H](CO)N1c1nc(-c2ccccc2)cs1,4.5
O=C(c1cnccn1)N1CC(=O)N2[C@@H](CO)[C@H](c3ccc(C#CCc4ccccc4)cc3)[C@@H]2C1,0.7
SMILES,IDE exosite inh
Cn1cnc(CCNC(=O)[C@@H]2[C@@H](CO)[C@@H]3Cn4c(cccc4=O)[C@@H]3N2C(=O)Nc2ccccc2)c1,0.48
COCC(=O)N1CC(=O)N2[C@H](CO)[C@H](c3ccc(C#CC4CCCCC4)cc3)[C@H]2C1,0.97
COc1cccc(-c2ccc([C@@H]3[C@@H](C#N)N(C(=O)c4ccccn4)[C@@H]3CO)cc2)c1,-5*
Cc1ccccc1-c1ccc([C@@H]2[C@H]3CN(C(=O)Nc4ccccc4)CCCCN3[C@H]2CO)cc1,0.79
O=C(CCN1CCCCC1)NCC[C@@H]1CC[C@@H](NS(=O)(=O)c2cccc(Cl)c2)[C@H](CO)O1,1.2
CC(=O)N1[C@@H]2CN(S(=O)(=O)c3ccccc3C)c3ccccc3[C@@H]2[C@@H]1CO,1.9
C/C=C/c1ccc([C@H]2[C@@H](CO)N(C(=O)c3ccccc3)C23CN(C(C)=O)C3)cc1,-1.6
CC(C)CC#Cc1ccc([C@H]2[C@@H](CO)N3CCCCN(C(=O)NC4CCCC4)C[C@@H]23)cc1,-0.55
